Results filed as inconclusive are left out. Activity calls are given as the source filed them. Rule for the calls, unless noted: active = hit-call score of the fitted dose curve at least 0.9, where 1 is the maximum; inconclusive = response in the unintended direction; inactive = score below 0.9.
What was measured:
[1] = molecular target: human Peroxisome Proliferator-activated Receptor delta (PPARd), PPARD (gene 5467) (UniProt Q03181); assay: ATG_PPARd_TRANS: Attagene TRANS-FACTORIAL HepG2 Assay for human Peroxisome Proliferator-activated Receptor delta (PPARd) (AID 2283002)
How it was run: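 HepG2 cells transiently transfected with GAL4-UAS multiplexed reporter units driven by exogenous chimeric NR-GAL4 proteins; 24 h compound exposure. Reporter mRNA measured by RT-PCR, 6-FAM primer extension, HpaI digestion and capillary electrophoresis; gain of signal fitted relative to DMSO.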

[2] = molecular target: Nuclear receptor subfamily 1 group I member 2 (Homo sapiens) (UniProt O75469); assay: ATG_PXR_TRANS: Attagene TRANS-FACTORIAL HepG2 Assay for human Pregnane X Receptor (PXR) (AID 2283008)
How it was run: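 HepG2 cells transiently transfected with GAL4-UAS reporter units and PXR-Gal4 chimera, exposed 24 h. Reporter mRNA quantified by RT-PCR, fluorescent labelling, HpaI digestion and capillary electrophoresis; gain of signal vs DMSO.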

[3] = molecular target: human RAR-related Orphan Receptor gamma (RORg), RORC (gene 6097) (UniProt P51449); assay: ATG_RORg_TRANS: Attagene TRANS-FACTORIAL HepG2 Assay for human RAR-related Orphan Receptor gamma (RORg) (AID 2283011)
How it was run: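 HepG2 cells transiently transfected with GAL4-UAS reporter units and chimeric RORg-Gal4 construct; after 24 h chemical exposure, reporter mRNA measured by RT-PCR with fluorescent capillary electrophoresis, gain of signal fitted against DMSO.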

[4] = molecular target: human Retinoid X Receptor beta (RXRb), RXRB (gene 6257) (UniProt P28702); assay: ATG_RXRb_TRANS: Attagene TRANS-FACTORIAL HepG2 Assay for human Retinoid X Receptor beta (RXRb) (AID 2283013)
How it was run: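 Transfect HepG2 with GAL4-UAS multi-reporter constructs (chimeric NR-Gal4, TRANS format); dose compound 24 h; isolate RNA, RT-PCR, FAM primer extension, HpaI digest; quantify by capillary electrophoresis; positive direction vs DMSO.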

[5] = molecular target: human RAR-related Orphan Receptor beta (RORb), RORB (gene 6096) (UniProt Q92753); assay: ATG_RORb_TRANS: Attagene TRANS-FACTORIAL HepG2 Assay for human RAR-related Orphan Receptor beta (RORb) (AID 2283010)
How it was run: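 Readout is reporter-gene mRNA induction, detected as fluorescence after RT-PCR and capillary electrophoresis, fitted for gain of signal against DMSO controls. Transiently transfected HepG2 liver cells carrying GAL4-UAS reporter constructs were treated for 24 hours.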

[6] = molecular target: human Retinoic Acid Receptor beta (RARb), RARB (gene 5915) (UniProt P10826); assay: ATG_RARb_TRANS: Attagene TRANS-FACTORIAL HepG2 Assay for human Retinoic Acid Receptor beta (AID 2283004)
How it was run: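 HepG2 cells were transiently transfected with GAL4-UAS reporter units that report activity of exogenous chimeric NR-Gal4 proteins, then exposed to compound for 24 h. Reporter mRNA was quantified by RT-PCR with capillary electrophoresis fluorescence, as gain of signal over DMSO.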

[7] = molecular target: Peroxisome proliferator-activated receptor gamma (Homo sapiens) (UniProt P37231); assay: ATG_PPARg_TRANS: Attagene TRANS-FACTORIAL HepG2 Assay for human Peroxisome Proliferator-activated Receptor-gamma (PPARg) (AID 2283007)
How it was run: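 HepG2 cells are transiently transfected with GAL4-UAS reporter units driven by chimeric NR-Gal4 fusions and dosed for 24 h. Reporter mRNA is quantified by RT-PCR, 6-FAM labelling, HpaI digestion and capillary electrophoresis. Induction is scored against DMSO.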

[8] = molecular target: human Thyroid Receptor alpha (THRa1), THRA (gene 7067) (UniProt P10827); assay: ATG_THRa1_TRANS: Attagene TRANS-FACTORIAL HepG2 Assay for human Thyroid Receptor alpha (THRa1) (AID 2283014)
How it was run: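 HepG2 cells transiently transfected with chimeric NR-Gal4 and GAL4-UAS reporter units, dosed 24 h. Reporter mRNA quantified by RT-PCR, fluorescent labeling, HpaI digestion and capillary electrophoresis; gain-of-signal fit versus DMSO.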

[9] = molecular target: Retinoic acid receptor alpha (Homo sapiens) (UniProt P10276); assay: ATG_RARa_TRANS: Attagene TRANS-FACTORIAL HepG2 Assay for human Retinoic Acid Receptor alpha (RARa) (AID 2283005);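 for AC50: potency for increased reporter signal meaning RARa activation over DMSO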
How it was run: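 HepG2 transiently transfected with multiplex GAL4-UAS reporter units including a human RARa–GAL4 chimera; 24 h compound exposure. Reporter mRNA quantified by RT-PCR, 6-FAM labeling and capillary electrophoresis; gain of signal versus DMSO.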

[10] = molecular target: human Retinoic Acid Receptor gamma (RARg), RARG (gene 5916) (UniProt P13631); assay: ATG_RARg_TRANS: Attagene TRANS-FACTORIAL HepG2 Assay for human Retinoic Acid Receptor gamma (RARg) (AID 2283009)
How it was run: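 Transient transfection of HepG2 with multi-reporter constructs, then 24 h chemical treatment. Total RNA isolated, reverse-transcribed, PCR-amplified, fluorescently labelled and resolved by capillary electrophoresis; activity scored as mRNA induction versus DMSO.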

[11] = molecular target: Retinoic acid receptor RXR-alpha (Homo sapiens) (UniProt P19793); assay: ATG_RXRa_TRANS: Attagene TRANS-FACTORIAL HepG2 Assay for human Retinoid X Receptor alpha (RXRa) (AID 2283012)
How it was run: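 Transient transfection of human HepG2 with multiple GAL4-UAS reporter constructs; 24 h compound exposure; total RNA isolated, reverse-transcribed, PCR-amplified, 6-FAM labelled, HpaI-cut, resolved by capillary electrophoresis. Positive-direction fit versus DMSO.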

[12] = read-out: Intercellular Adhesion Molecule 1 (ICAM1), ICAM1 (gene 3383); assay: BSK_3C_ICAM1: BioMAP Diversity Plus: 3C Assay for Intercellular Adhesion Molecule 1 (ICAM1) Biomarker Activity (AID 2283003; active = hit-call score of the fitted dose curve at least 0.9, where 1 is the maximum; inactive = score below 0.9); details: primary human endothelial cells (HUVEC); actives raise or lower the signal
How it was run: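 ICAM-1 levels measured by ELISA after HUVEC cultures in the 3C system had been dosed for 24 h. Gain or loss of signal relative to DMSO was fitted in both directions.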

[13] = read-out: E-selectin (Homo sapiens) (UniProt P16581); assay: BSK_3C_Eselectin: BioMAP Diversity Plus: 3C Assay for Eselectin Biomarker Activity (AID 2283015; active = hit-call score of the fitted dose curve at least 0.9, where 1 is the maximum; inactive = score below 0.9;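 note: cell surface E-selectin protein quantified by ELISA 24 h after dosing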); details: primary human endothelial cells (HUVEC); actives raise or lower the signal
How it was run: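 Primary human umbilical vein endothelial cells (3C system), read 24 h after compound addition; E-selectin measured by ELISA. Bidirectional curve fitting against DMSO baseline; cytotoxicity by parallel SRB total-protein staining.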

[14] = read-out: Interleukin-1 alpha (IL1a), IL1A (gene 3552); assay: BSK_BE3C_IL1a: BioMAP Diversity Plus: BE3C Assay for Interleukin-1 alpha (IL1a) Biomarker Activity (AID 2283016; active = hit-call score of the fitted dose curve at least 0.9, where 1 is the maximum; inactive = score below 0.9); details: primary human bronchial epithelial cells; actives raise or lower the signal
How it was run: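 BE3C primary human bronchial epithelium; cpd 24 h; IL-1a by ELISA; bidirectional fit vs DMSO; parallel SRB (0.1% SRB, 10% TCA fix, 560 nm) for cytotoxicity.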

[15] = read-out: Monocyte Chemoattractant Protein-1 (MCP1), CCL2 (gene 6347); assay: BSK_3C_MCP1: BioMAP Diversity Plus: 3C Assay for Monocyte Chemoattractant Protein-1 (MCP1) Biomarker Activity (AID 2283017; active = hit-call score of the fitted dose curve at least 0.9, where 1 is the maximum; inactive = score below 0.9); details: primary human endothelial cells (HUVEC); actives raise or lower the signal
How it was run: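 Human umbilical vein endothelial cells (3C system) exposed to chemicals for 24 h; MCP-1 quantified by ELISA against the DMSO baseline with bidirectional fitting, and parallel SRB staining used to assess cytotoxicity.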

[16] = read-out: Monocyte Chemoattractant Protein-1 (MCP1), CCL2 (gene 6347); assay: BSK_4H_MCP1: BioMAP Diversity Plus: 4H Assay for Monocyte Chemoattractant Protein-1 (MCP1) Biomarker Activity (AID 2283018; active = hit-call score of the fitted dose curve at least 0.9, where 1 is the maximum; inactive = score below 0.9); details: primary human endothelial cells (HUVEC); actives raise or lower the signal
How it was run: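 ELISA read-out of MCP-1 from human vascular endothelial primary cells taken at 24 hours after compound exposure. Activity was fitted in both directions relative to DMSO, which served as negative control.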

[17] = read-out: Human Leukocyte Antigen - DR isotype (HLADR), HLA-DRA (gene 3122); assay: BSK_3C_HLADR: BioMAP Diversity Plus: 3C Assay for Human Leukocyte Antigen - DR isotype (HLADR) Biomarker Activity (AID 2283019; active = hit-call score of the fitted dose curve at least 0.9, where 1 is the maximum; inactive = score below 0.9;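 note: ELISA of cell-surface HLA-DR on HUVEC 24 h after dosing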); details: primary human endothelial cells (HUVEC); actives raise or lower the signal
How it was run: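 HUVEC monoculture, HLA-DR measured by ELISA 24 h after chemical dosing. Fitted bidirectionally against DMSO baseline; parallel SRB staining assessed cytotoxicity, with 3C proliferation read by SRB at 48 h.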

[18] = read-out: Interleukin-8 (IL8), CXCL8 (gene 3576); assay: BSK_3C_IL8: BioMAP Diversity Plus: 3C Assay for Interleukin-8 (IL8) Biomarker Activity (AID 2283020; active = hit-call score of the fitted dose curve at least 0.9, where 1 is the maximum; inactive = score below 0.9); details: primary human endothelial cells (HUVEC); actives raise or lower the signal
How it was run: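 ELISA read-out of IL-8 from human umbilical vein endothelium, measured 24 h after chemical dosing. Activity is expressed relative to DMSO negative control, with both increases and decreases fitted.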

Measured: AC50

Sequence of human Retinoic Acid Receptor gamma (RARg), RARG (gene 5916) (P13631 whole entry, looked up): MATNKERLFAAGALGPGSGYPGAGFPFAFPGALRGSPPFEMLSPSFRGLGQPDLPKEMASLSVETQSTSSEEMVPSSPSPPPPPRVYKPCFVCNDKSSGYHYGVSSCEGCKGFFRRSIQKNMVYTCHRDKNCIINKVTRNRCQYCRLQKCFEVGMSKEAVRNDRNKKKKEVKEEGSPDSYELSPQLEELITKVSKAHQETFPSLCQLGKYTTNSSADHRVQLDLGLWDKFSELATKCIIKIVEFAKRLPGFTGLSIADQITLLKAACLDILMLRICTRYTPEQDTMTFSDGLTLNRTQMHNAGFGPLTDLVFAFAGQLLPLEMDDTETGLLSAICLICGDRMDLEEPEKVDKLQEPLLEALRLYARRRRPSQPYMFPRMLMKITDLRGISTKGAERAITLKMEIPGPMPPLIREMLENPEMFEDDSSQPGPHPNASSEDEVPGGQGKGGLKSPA
Sequence of human Retinoid X Receptor beta (RXRb), RXRB (gene 6257) (P28702 whole entry, looked up, the tested form may be a part): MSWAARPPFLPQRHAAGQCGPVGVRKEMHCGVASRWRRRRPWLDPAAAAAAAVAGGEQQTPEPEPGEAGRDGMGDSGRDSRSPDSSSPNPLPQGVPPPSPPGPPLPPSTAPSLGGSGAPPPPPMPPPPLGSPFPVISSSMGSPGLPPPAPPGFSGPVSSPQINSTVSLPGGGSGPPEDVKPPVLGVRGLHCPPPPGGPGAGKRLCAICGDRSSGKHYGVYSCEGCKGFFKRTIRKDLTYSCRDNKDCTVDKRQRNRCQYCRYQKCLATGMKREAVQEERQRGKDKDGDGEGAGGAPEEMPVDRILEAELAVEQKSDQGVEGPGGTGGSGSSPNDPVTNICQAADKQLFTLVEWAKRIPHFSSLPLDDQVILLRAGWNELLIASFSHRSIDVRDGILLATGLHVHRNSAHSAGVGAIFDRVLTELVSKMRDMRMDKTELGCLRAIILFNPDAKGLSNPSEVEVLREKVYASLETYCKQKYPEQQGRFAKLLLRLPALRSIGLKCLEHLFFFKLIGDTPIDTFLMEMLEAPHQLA
Sequence of Nuclear receptor subfamily 1 group I member 2 (Homo sapiens) (O75469 whole entry, looked up, the tested form may be a part): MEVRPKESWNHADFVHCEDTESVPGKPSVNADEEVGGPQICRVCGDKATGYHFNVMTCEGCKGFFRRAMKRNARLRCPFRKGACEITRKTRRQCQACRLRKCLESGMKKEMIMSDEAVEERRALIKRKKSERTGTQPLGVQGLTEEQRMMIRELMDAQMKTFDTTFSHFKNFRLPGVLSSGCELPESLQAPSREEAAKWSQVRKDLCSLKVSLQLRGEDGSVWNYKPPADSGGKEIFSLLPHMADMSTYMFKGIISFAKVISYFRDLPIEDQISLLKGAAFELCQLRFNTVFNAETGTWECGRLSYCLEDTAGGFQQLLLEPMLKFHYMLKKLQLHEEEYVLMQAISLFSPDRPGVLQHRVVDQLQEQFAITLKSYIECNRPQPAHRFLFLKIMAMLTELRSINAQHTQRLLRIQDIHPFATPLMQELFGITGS
Sequence of human Thyroid Receptor alpha (THRa1), THRA (gene 7067) (P10827 whole entry, looked up, the tested form may be a part): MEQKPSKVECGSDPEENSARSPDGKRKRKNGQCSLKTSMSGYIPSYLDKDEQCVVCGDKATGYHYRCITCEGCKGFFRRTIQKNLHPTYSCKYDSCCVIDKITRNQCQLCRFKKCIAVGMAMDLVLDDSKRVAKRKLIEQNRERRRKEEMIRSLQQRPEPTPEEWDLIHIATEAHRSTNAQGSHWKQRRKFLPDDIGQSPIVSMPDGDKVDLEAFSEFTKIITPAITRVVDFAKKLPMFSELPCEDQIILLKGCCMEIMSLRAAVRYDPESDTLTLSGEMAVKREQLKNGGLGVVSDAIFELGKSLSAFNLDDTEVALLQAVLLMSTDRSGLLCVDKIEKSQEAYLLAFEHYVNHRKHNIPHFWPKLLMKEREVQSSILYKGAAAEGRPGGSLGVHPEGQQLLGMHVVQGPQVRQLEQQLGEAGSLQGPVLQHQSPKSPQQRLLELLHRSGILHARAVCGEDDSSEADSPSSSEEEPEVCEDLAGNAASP
Sequence of Peroxisome proliferator-activated receptor gamma (Homo sapiens) (P37231 whole entry, looked up, the tested form may be a part): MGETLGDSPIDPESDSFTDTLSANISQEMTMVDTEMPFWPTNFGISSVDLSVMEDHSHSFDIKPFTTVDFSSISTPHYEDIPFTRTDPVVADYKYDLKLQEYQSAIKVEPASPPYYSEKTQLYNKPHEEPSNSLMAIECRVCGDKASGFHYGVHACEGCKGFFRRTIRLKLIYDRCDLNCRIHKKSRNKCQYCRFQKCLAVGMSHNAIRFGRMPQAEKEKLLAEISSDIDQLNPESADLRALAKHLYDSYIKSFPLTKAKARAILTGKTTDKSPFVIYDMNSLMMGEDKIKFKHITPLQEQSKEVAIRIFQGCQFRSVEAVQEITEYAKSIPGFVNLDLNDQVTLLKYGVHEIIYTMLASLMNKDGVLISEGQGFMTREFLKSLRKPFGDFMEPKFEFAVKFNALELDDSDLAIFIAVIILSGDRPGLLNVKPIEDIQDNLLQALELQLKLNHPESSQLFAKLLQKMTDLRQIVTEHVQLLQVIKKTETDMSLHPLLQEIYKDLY
Sequence of human RAR-related Orphan Receptor beta (RORb), RORB (gene 6096) (Q92753 whole entry, looked up, the tested form may be a part): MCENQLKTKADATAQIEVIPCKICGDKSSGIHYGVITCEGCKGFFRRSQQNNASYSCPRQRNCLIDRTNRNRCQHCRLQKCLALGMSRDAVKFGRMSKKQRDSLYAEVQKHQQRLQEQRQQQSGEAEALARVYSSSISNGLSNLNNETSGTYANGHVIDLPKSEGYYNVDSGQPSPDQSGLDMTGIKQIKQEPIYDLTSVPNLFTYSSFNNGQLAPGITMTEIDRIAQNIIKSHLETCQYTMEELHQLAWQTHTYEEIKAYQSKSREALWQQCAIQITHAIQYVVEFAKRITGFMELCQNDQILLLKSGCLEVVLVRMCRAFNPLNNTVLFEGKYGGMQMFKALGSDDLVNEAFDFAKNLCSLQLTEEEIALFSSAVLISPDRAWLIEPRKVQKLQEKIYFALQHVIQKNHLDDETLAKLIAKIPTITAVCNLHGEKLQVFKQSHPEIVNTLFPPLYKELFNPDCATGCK
Sequence of human Peroxisome Proliferator-activated Receptor delta (PPARd), PPARD (gene 5467) (Q03181 whole entry, looked up, the tested form may be a part): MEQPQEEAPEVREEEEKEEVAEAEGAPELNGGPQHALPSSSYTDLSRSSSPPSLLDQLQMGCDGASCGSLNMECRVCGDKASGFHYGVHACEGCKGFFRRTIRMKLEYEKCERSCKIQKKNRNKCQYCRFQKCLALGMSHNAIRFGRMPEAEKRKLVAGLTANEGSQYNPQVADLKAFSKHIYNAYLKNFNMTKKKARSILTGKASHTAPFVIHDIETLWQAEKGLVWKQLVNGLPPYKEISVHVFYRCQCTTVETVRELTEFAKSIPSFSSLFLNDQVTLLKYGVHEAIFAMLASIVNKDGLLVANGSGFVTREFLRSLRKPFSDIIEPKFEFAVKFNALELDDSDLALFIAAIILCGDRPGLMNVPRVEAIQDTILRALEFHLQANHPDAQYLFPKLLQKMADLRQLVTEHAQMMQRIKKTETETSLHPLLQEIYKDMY
Sequence of human RAR-related Orphan Receptor gamma (RORg), RORC (gene 6097) (P51449 whole entry, looked up, the tested form may be a part): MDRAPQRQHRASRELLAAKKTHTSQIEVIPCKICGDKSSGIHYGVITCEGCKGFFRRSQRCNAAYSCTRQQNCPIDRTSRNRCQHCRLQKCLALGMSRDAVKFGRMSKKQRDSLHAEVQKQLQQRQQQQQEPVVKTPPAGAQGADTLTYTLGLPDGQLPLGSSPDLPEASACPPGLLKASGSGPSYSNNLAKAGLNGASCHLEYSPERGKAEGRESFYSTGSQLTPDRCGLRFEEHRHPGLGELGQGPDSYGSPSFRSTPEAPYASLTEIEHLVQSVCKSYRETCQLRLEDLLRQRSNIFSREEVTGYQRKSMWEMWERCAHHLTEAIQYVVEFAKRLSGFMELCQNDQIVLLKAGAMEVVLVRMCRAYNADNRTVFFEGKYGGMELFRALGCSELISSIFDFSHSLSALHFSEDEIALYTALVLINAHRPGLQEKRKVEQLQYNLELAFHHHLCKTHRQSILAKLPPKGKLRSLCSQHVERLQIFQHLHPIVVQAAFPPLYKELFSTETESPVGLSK
Sequence of Retinoic acid receptor RXR-alpha (Homo sapiens) (P19793 whole entry, looked up, the tested form may be a part): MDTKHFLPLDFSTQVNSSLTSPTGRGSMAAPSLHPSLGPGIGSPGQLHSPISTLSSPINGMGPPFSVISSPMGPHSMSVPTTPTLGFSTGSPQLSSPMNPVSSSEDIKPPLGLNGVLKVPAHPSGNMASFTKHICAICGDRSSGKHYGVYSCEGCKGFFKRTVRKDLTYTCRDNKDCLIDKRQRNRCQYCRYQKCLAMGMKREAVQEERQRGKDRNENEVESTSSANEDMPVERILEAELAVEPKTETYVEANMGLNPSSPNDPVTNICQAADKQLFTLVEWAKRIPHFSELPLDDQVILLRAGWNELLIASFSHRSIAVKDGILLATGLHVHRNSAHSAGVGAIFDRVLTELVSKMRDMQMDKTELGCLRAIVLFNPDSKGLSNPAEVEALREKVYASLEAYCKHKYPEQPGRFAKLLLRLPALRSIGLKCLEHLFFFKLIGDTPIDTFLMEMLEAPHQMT
Sequence of human Retinoic Acid Receptor beta (RARb), RARB (gene 5915) (P10826 whole entry, looked up, the tested form may be a part): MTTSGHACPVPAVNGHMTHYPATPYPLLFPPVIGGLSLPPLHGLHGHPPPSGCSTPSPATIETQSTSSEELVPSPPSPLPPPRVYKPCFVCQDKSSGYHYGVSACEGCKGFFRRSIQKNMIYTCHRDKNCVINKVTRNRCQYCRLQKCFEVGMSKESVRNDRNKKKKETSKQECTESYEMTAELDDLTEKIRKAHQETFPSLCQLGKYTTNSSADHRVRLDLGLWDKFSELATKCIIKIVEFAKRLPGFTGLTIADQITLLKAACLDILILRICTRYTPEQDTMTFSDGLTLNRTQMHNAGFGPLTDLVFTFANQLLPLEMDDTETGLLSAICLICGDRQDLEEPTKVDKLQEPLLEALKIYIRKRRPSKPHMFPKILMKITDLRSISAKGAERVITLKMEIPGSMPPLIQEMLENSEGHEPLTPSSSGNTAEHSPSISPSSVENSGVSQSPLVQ

C=Cc1ccc(C(C)(C)C)cc1
inactive: [1] | [2] | [3]

Cc1c(Cl)cccc1[N+](=O)[O-]
inactive: [1] | [3] | [4]

CS(=O)(=O)c1ccc(Cl)cc1
inactive: [1] | [2] | [5] | [3] | [4]

CCNCCO
inactive: [6] | [7] | [8]

C=CC(=O)OCCCC
inactive: [6] | [9] | [10] | [11] | [4] | [8]

CCC1(C)NC(=O)NC1=O (stereo unspecified)
inactive: [6] | [10] | [5]

CCc1cc(C(C)(C)C)c(O)c(C(C)(C)C)c1
inactive: [6] | [9]
active: [7] 61 µM | [2] 26.8 µM

C[C@H](CCC(=O)NCC(=O)O)[C@H]1CC[C@H]2[C@@H]3[C@H](O)C[C@@H]4C[C@H](O)CC[C@]4(C)[C@H]3C[C@H](O)[C@]12C
inactive: [6] | [9] | [7] | [5] | [11]
active: [8] 68.7 µM

Cc1ccc(C)o1
inactive: [1] | [10] | [11] | [4]

CC(C)CCCCCCc1ccc(OCCOCCO)cc1
inactive: [6] | [2] | [10] | [4]
active: [9] 10.2 µM

CSCCC=O
inactive: [12] | [5] | [4] | [13] | [14] | [15] | [16] | [17] | [18]
active: [7] 56.3 µM | [2] 10.6 µM

CCCCC(CC)C(=O)OC(C)C (stereo unspecified)
inactive: [6] | [7] | [2] | [5] | [4] | [8]

O=C(O)c1cccnc1C(=O)O
inactive: [6] | [9] | [10] | [3] | [11] | [4]

CS(=O)(=O)c1ccc(C2=C(c3ccccc3)C(=O)OC2)cc1
not listed: [1] | [2] | [3] | [5] | [9] | [10]
inactive: all other assays above

CC1CC(O)CC(C)(C)C1 (stereo unspecified)
inactive: [6] | [9] | [2] | [10] | [5] | [11] | [8]

[Cl][Au]([Cl])[Cl]
inactive: [1] | [3]

Source: PubChem BioAssay (EPA / NIEHS)
